{"source": "paper PMC4552634", "about": "“A New Set of Chemical Starting Points with Plasmodium falciparum Transmission-Blocking Potential for Antimalarial Drug Discovery” (PLoS ONE, 2015)", "note": "Among all 13,000 compounds or so, about 3,200 (25%) showed an effect of 50% or more. Some of the results follow.", "data": [{"test_system": "P. falciparum stage V gametocytes", "parameters": "BacTiter-Glo ATP luminescence viability of purified stage V gametocytes in 384-well plates, per cent inhibition versus DMSO", "settings": "48 h, 5 µM; inhibitor", "units": {"% Inhibition": "%"}, "values": [{"compound": "O=C(Nc1ccc(Cn2ncc(N3CCCNCC3)c(Cl)c2=O)cc1)Nc1ccc(F)cc1[N+](=O)[O-]", "note": "[TCMDC-141926]", "% Inhibition": -31.19}, {"compound": "CCNc1cc(C(=O)N[C@@H](Cc2ccccc2)[C@H](O)CNCCc2ccccc2)cc(N2CCCCS2(=O)=O)c1", "note": "[TCMDC-135171]", "% Inhibition": -2.363}, {"compound": "C=CCOC(=O)N1CCC(CNCc2ccc(-c3cccc(-c4nc5cccc(C)c5[nH]4)c3)cc2)C1.O=C(O)C(F)(F)F", "note": "(stereo not drawn) [TCMDC-133039]", "% Inhibition": 9.6}, {"compound": "N#Cc1cccc(NC(=O)Nc2cccc(OC3CCN(Cc4ccccc4)CC3)c2)c1", "note": "[TCMDC-139545]", "% Inhibition": 11.02}, {"compound": "CN1CCN(c2ccc(-c3cccc(NC(=O)c4ccc5ccccc5c4)c3)nn2)CC1", "note": "[TCMDC-125349]", "% Inhibition": 17.67}, {"compound": "Cc1ccc(-n2c(=O)c3c(n4c(SC(C)C)nnc24)-c2ccccc2CC32CCCCC2)cc1", "note": "[TCMDC-125077]", "% Inhibition": -67.75}, {"compound": "CCNc1cc(C(=O)N[C@@H](Cc2ccccc2)[C@H](O)CNC2CC3CCC2C3)cc(N2CCCCS2(=O)=O)c1", "note": "(stereo partly drawn) [TCMDC-135107]", "% Inhibition": 91.01}, {"compound": "COc1ccc(Nc2ncc3c(-c4cccc(NC(=O)Cc5cccc(F)c5)c4)c[nH]c3n2)cc1OC", "note": "[TCMDC-135251]", "% Inhibition": -27.44}, {"compound": "CCCc1cc(=O)oc2cc(OC)c(C(=O)CC(C)C)c(OC)c12", "note": "[TCMDC-138262]", "% Inhibition": -48.84}, {"compound": "Cc1noc(C)c1-c1cccc(CNCc2ccc(-c3ccc(-c4nc5cccc(C)c5[nH]4)cc3)cc2)c1.O=C(O)C(F)(F)F", "note": "[TCMDC-133061]", "% Inhibition": -10.97}, {"compound": "Fc1ccc2[nH]c(-c3cccc(-c4ccc(CNCC5CCCO5)cc4)c3)nc2c1.O=C(O)C(F)(F)F", "note": "(stereo not shown) [TCMDC-133105]", "% Inhibition": -0.6383}, {"compound": "CN1CCN(c2ccc(Nc3ncc(C#N)c(Nc4ccccc4C(N)=O)n3)cc2)CC1", "note": "[TCMDC-134116]", "% Inhibition": -62.53}, {"compound": "COc1ccc(/N=[N+](\\[O-])c2ccccc2/[N+]([O-])=N/c2ccc(OC)cc2)cc1", "note": "[TCMDC-131243]", "% Inhibition": -4.101}, {"compound": "Cc1cc(NC(=O)NCCN2CCC(NC(=O)c3ccc(Cl)cc3)CC2)c2ccccc2n1", "note": "[TCMDC-136171]", "% Inhibition": -56.82}, {"compound": "CNC(=O)c1ccccc1Nc1nc(Nc2cccnc2)ncc1C", "note": "[TCMDC-134211]", "% Inhibition": 33.23}, {"compound": "COc1ccc(-c2cc(NCc3ccc(-n4ccnc4)cc3)nc(Nc3ccccc3)n2)cc1", "note": "[TCMDC-133466]", "% Inhibition": 0.1166}, {"compound": "CC[C@H]1CN2CC[C@H]1C[C@H]2[C@H](O)c1cc(N2CCC3CCCCC3C2)nc2ccc(OC)cc12", "note": "(stereo partly shown) [TCMDC-141440]", "% Inhibition": 90.7}, {"compound": "O=C(/C=C/c1ccc(Cl)c(Cl)c1)NCCCCCN1CCC(NC(=O)Nc2cc(F)cc(F)c2)CC1", "note": "[TCMDC-135715]", "% Inhibition": -53.24}, {"compound": "Cc1c(O)cccc1Nc1ccnc2ccc(C(F)(F)F)cc12", "note": "[TCMDC-138246]", "% Inhibition": -8.539}, {"compound": "Cc1cc(N2CCOCC2)nc2ccc(NC(=O)c3ccc(Cl)c([N+](=O)[O-])c3)cc12", "note": "[TCMDC-125441]", "% Inhibition": -11.29}, {"compound": "O=C(NC1CC1)c1cnc(N2CCC(Cc3ccccc3)CC2)c(Cl)c1", "note": "[TCMDC-134606]", "% Inhibition": 6.713}, {"compound": "CC(C)(C)c1ccc(C(=O)Nc2ccc(NC(=O)c3ccc([N+](=O)[O-])o3)cc2)cc1", "note": "[TCMDC-123733]", "% Inhibition": -4.108}, {"compound": "N#Cc1cccc(NC(=O)Nc2cccc(-c3cccc(-c4nc5ccc(F)cc5[nH]4)c3)c2)c1", "note": "[TCMDC-133197]", "% Inhibition": -38}, {"compound": "CCCc1cn2c3c(cc(C(=O)N[C@@H](Cc4ccccc4)[C@H](O)CNC4CCOCC4)cc13)N(C)S(=O)(=O)CC2", "note": "[TCMDC-135772]", "% Inhibition": 9.174}, {"compound": "Cc1cccc2[nH]c(-c3cccc(-c4cccc(NC(=O)c5cn(C)c(=O)n5C)c4)c3)nc12", "note": "[TCMDC-137137]", "% Inhibition": -10.73}, {"compound": "CCN(CC)CCN(Cc1ccc(-c2ccc(C(F)(F)F)cc2)cc1)C(=O)c1ccc(-c2ccc(C#N)cc2)cc1", "note": "[TCMDC-141556]", "% Inhibition": 55.86}, {"compound": "Nc1nc(N)c2cc(Cc3ccc([N+](=O)[O-])cc3)cnc2n1", "note": "[TCMDC-137920]", "% Inhibition": -6.074}, {"compound": "CC(=O)Nc1ccc(OCCCCN(Cc2ccccc2C(F)(F)F)c2ccc(C#N)c(C(F)(F)F)c2)c(Cl)c1", "note": "[TCMDC-132787]", "% Inhibition": 69.01}, {"compound": "CCCCCCN(C(=O)OCc1ccccc1)C1CCN(C(=O)OC(C)(C)C)CC1C(=O)OCC", "note": "(stereo not shown) [TCMDC-140339]", "% Inhibition": 26.28}, {"compound": "CCN(CC)S(=O)(=O)c1cc(-c2ccc(=O)n(CC(=O)c3ccc(C)cc3)n2)ccc1C", "note": "[TCMDC-124707]", "% Inhibition": -20.12}, {"compound": "COc1ccc(CNCCCCCCCNCc2ccc(Cl)c(Cl)c2)cc1Cl", "note": "[TCMDC-140366]", "% Inhibition": 13.21}, {"compound": "O=[N+]([O-])c1ccc(NC(=NC2CCCc3ccccc32)Nc2ccccc2Br)c(O)c1", "note": "(stereo not shown) [TCMDC-139983]", "% Inhibition": -2.666}, {"compound": "Cc1cc2cc(CNCCc3ccccc3Br)ccc2nc1N", "note": "[TCMDC-138097]", "% Inhibition": 84.79}, {"compound": "Cc1nc2ccc(NC(=O)Nc3ccnc4ccc(C(F)(F)F)cc34)cc2o1", "note": "[TCMDC-139534]", "% Inhibition": -18.3}, {"compound": "COc1c(C2CCN(CCCCNC(=O)c3cc(-c4ccc(C#N)cc4)n[nH]3)CC2)ccc2c1CCCC2", "note": "[TCMDC-134659]", "% Inhibition": -32.94}, {"compound": "Fc1ccc2nc(-c3ccc(-c4ccc(CNCCc5ccncc5)cc4)s3)[nH]c2c1", "note": "[TCMDC-132848]", "% Inhibition": -14.58}, {"compound": "CC1(C)N=C(N)N=C(N)N1OCCCOc1cc(Cl)cc(Cl)c1", "note": "[TCMDC-131790]", "% Inhibition": 16.66}, {"compound": "CCC(=O)OC(CCN(CC)CC)(c1ccccc1)c1ccccc1", "note": "[TCMDC-131415]", "% Inhibition": 15.82}, {"compound": "NC(N)=NC(=O)Nc1cc(Cl)c(Cl)c(C(F)(F)F)c1", "note": "[TCMDC-137511]", "% Inhibition": -11.78}, {"compound": "CCCC(C)N(Cc1ccc(C(C)(C)C)cc1)C(=O)c1ccc(OC)cc1", "note": "(stereo not shown) [TCMDC-139782]", "% Inhibition": 14.81}, {"compound": "FC(F)(F)c1ccc2nc(-c3ccc(-c4ccc(CNCc5ccccc5)cc4)cc3)[nH]c2c1", "note": "[TCMDC-132705]", "% Inhibition": 55.9}, {"compound": "CCc1ccc(CN2CCC(CNC(=O)c3cc(-c4ccccc4F)cs3)C2)cc1", "note": "(stereo not drawn) [TCMDC-134431]", "% Inhibition": 96.16}, {"compound": "CNC(=O)NC1CCN(Cc2c(-c3cccs3)nc3ccccc3c2C(=O)N[C@@H](C)C2CCCCC2)CC1", "note": "[TCMDC-141689]", "% Inhibition": 58}, {"compound": "CN(Cc1cccc(F)c1)C1CCCN(c2cc(NC(=O)c3ccccc3)ccn2)C1", "note": "(stereo not drawn) [TCMDC-135013]", "% Inhibition": 1.109}, {"compound": "N#CCc1ccc(Nc2nccc(Nc3ccc(Oc4ccccc4)cc3)n2)cc1", "note": "[TCMDC-138577]", "% Inhibition": 4.825}, {"compound": "CCNCCCC(C)Nc1ccnc2cc(Cl)ccc12", "note": "(stereo not shown) [TCMDC-125876]", "% Inhibition": 27.58}, {"compound": "COc1ccc(O)c(C(=O)c2cc(C(=O)NC3CCCCC3)c(=O)n(C3CCCCC3)c2)c1", "note": "[TCMDC-124510]", "% Inhibition": 4.971}, {"compound": "O=C(Nc1cccc(-c2cccc(-c3nc4ccc(F)cc4[nH]3)c2)c1)c1cnc[nH]1", "note": "[TCMDC-136932]", "% Inhibition": -61.11}, {"compound": "CC(=O)Nc1cccc(Nc2nccc(-c3c(-c4cccc(NC(=O)c5c(F)cccc5F)c4)nn4ncccc34)n2)c1", "note": "[TCMDC-135548]", "% Inhibition": -25.11}, {"compound": "O=S(=O)(Nc1cccc(CCN2CCC(N3CCCCC3)CC2)c1)c1ccccc1C(F)(F)F", "note": "[TCMDC-134070]", "% Inhibition": 2.875}, {"compound": "CC(C)COc1ccc(Cl)cc1Cc1ccc(-c2nc3ccc(Br)cc3[nH]2)o1", "note": "[TCMDC-136705]", "% Inhibition": 53.1}, {"compound": "CN1CCCc2ccc(NC(=O)Nc3ccc(-c4ccccc4)cc3)cc2C1", "note": "[TCMDC-133730]", "% Inhibition": -3.95}, {"compound": "COc1ccccc1NC(=O)NC1CCN(CCCCCNC(=O)/C=C/c2ccc(Cl)c(Cl)c2)CC1", "note": "[TCMDC-139385]", "% Inhibition": -13.68}, {"compound": "O=C(/C=C/c1ccc(Cl)c(Cl)c1)NCCCCCN1CCCC(CNS(=O)(=O)c2cccc(C(F)(F)F)c2)C1", "note": "(stereo not shown) [TCMDC-139597]", "% Inhibition": 100.9}, {"compound": "COc1c(C2CCN(CCCCNC(=O)c3ccc(-c4ccc(C#N)cc4)cc3)CC2)ccc2c1C(C)(C)CCC2(C)C", "note": "[TCMDC-135481]", "% Inhibition": 92.96}, {"compound": "Clc1ccc(OC2CCC(Cn3ccnc3)(c3ccc(Cl)cc3Cl)CC2)c(Cl)c1", "note": "(stereo not shown) [TCMDC-132089]", "% Inhibition": 67.21}, {"compound": "CCNc1cc(C(=O)N[C@@H](Cc2ccccc2)[C@H](O)CNCCc2ccccc2)cc(N2CCCC2=O)c1", "note": "[TCMDC-141682]", "% Inhibition": 21.5}, {"compound": "COc1cc(NC(=O)N2CCOC(CCN3CCC4(CCc5ccccc54)CC3)(c3ccc(Cl)c(Cl)c3)C2)cc(OC)c1", "note": "(stereo not shown) [TCMDC-135338]", "% Inhibition": -0.7672}, {"compound": "COc1ccc(CCNCCCCCNCCCc2ccc(Cl)cc2)cc1OC", "note": "[TCMDC-131278]", "% Inhibition": 107.5}, {"compound": "CCCC1N=C(N)N=C(N)N1c1ccc(CC)cc1", "note": "(stereo not drawn) [TCMDC-131300]", "% Inhibition": -2.095}, {"compound": "O=C(NCC1CCN(Cc2cccc(F)c2)C1)c1cc(-c2cccc(C(F)(F)F)c2)cs1", "note": "(stereo not drawn) [TCMDC-134480]", "% Inhibition": 4.488}, {"compound": "O=C(NC1CCN(Cc2ccccc2)CC1)c1ccc(-c2nc3cc(F)c(F)cc3[nH]2)s1", "note": "[TCMDC-140452]", "% Inhibition": 7.821}, {"compound": "Cc1cc(NCc2ccccc2)nc(NCc2ccccc2)n1", "note": "[TCMDC-123662]", "% Inhibition": 26.39}, {"compound": "COc1ccc(C(=O)N2CCC3(CC2)C(=O)N(CC(=O)NCC2CCCCC2)CN3c2ccccc2)cc1", "note": "[TCMDC-125171]", "% Inhibition": 3.565}, {"compound": "Cc1[nH]c(C)c(-c2ccc(-c3ccc(C(F)F)cc3)nc2)c(=O)c1Cl", "note": "[TCMDC-132329]", "% Inhibition": 58.86}, {"compound": "O=C(NC1CCN(CCN2CCC(c3c[nH]c4ccccc34)CC2)CC1)c1ccc(-c2ccc(C(F)(F)F)cc2)cc1", "note": "[TCMDC-138845]", "% Inhibition": 66.39}, {"compound": "COc1ccc(-c2cnc(N)c(-c3ccc(C(N)=O)cc3)c2)cc1OC", "note": "[TCMDC-133349]", "% Inhibition": 67.55}, {"compound": "COc1ccc(CCc2ccc(-c3c(C)[nH]c(C)c(Cl)c3=O)cc2)cc1OC", "note": "[TCMDC-135789]", "% Inhibition": 86.31}, {"compound": "COc1ccc2c(c1CCNCCCCNCCc1c(OC)ccc3c1CCCC3)CCCC2", "note": "[TCMDC-137324]", "% Inhibition": 111.7}, {"compound": "CC[C@H]1CN2CC[C@H]1C[C@@H]2[C@@H](O)c1cc(Cl)nc2ccc(OC)cc12", "note": "[TCMDC-137467]", "% Inhibition": -42.11}]}]}
